# Reference: paper PMC7862700, “An all-to-all approach to the identification of sequence-specific readers for epigenetic DNA modifications on cytosine”
# Legend:
# Experiment in all cases: DAPPL (digital affinity profiling via proximity ligation, sequencing); 10 mM Tris-HCl pH 7.5, 50 mM NaCl, 1 mM DTT, 4% glycerol, room temperature, 30 min; GST-TFs on glutathione beads, 16-mer random dsDNA library, 0.1% formaldehyde crosslink after washing; high values mean tight binding
# [1] = biological target: T1, FLI1 (Homo sapiens, UniProt Q01543 1-452); details: protein: recombinant; tags: N-terminal GST; dsDNA, one strand shown
# T1 sequence: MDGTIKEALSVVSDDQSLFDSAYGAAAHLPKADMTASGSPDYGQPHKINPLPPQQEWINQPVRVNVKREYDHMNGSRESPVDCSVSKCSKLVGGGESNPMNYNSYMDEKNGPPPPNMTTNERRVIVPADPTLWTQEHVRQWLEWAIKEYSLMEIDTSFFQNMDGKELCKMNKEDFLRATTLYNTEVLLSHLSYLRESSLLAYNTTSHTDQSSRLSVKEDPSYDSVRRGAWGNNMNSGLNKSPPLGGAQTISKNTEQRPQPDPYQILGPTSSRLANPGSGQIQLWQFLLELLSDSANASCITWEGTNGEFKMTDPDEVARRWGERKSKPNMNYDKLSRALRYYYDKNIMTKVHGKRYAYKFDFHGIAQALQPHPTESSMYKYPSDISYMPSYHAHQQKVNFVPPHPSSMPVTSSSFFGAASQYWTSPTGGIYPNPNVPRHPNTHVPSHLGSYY
# Method in brief: (§1)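 Sequencing on an Illumina NextSeq500 followed washing, crosslinking with 0.1% formaldehyde, proximity ligation (BsaI/T4 ligase, 1 h, 37 °C) and PCR amplification of pools that had been incubated for 30 min at room temperature with 200 nmole of a random double-stranded 16-mer DNA library in Tris/NaCl/DTT/glycerol buffer. Each pool held DNA-barcoded human transcription factors, expressed in yeast as GST fusions and captured on glutathione beads, plus a tag-only sample. Binding signal is a hexamer's read frequency for a factor divided by its frequency in the tag-only sample.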
# [2] = biological target: T2, ELK1 (Homo sapiens, UniProt P19419 1-428); details: protein: recombinant; tags: N-terminal GST; dsDNA, one strand shown
# T2 sequence: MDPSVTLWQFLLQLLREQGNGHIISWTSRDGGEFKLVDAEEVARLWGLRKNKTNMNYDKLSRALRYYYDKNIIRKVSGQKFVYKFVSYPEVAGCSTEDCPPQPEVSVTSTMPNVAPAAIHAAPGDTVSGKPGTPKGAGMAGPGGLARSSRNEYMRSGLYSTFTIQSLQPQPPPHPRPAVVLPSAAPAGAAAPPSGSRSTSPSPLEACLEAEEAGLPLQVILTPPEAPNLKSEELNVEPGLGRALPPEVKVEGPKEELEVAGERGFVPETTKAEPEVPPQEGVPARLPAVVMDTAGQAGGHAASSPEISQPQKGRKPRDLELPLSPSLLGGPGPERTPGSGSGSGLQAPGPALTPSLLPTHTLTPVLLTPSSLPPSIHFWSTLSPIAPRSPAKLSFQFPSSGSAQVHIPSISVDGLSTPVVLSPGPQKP
# Method in brief: as §1
# [3] = biological target: T3, GABPA (Homo sapiens, UniProt Q06546 1-454); details: protein: recombinant; tags: N-terminal GST; dsDNA, one strand shown
# T3 sequence: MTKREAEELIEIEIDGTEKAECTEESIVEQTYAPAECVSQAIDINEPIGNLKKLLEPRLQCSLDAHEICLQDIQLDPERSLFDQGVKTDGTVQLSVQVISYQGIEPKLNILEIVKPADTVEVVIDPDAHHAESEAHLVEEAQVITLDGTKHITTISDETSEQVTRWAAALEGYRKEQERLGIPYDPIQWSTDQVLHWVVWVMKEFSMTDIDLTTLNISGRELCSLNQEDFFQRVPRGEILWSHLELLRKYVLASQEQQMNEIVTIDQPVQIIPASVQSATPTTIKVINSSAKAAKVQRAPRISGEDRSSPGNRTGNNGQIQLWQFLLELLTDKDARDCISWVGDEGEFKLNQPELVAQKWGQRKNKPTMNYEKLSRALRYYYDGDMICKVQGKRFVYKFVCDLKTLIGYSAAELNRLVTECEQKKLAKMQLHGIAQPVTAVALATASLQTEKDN
# Method in brief: as §1
# [4] = biological target: T4, ERG (Homo sapiens, UniProt P11308 1-479); details: protein: recombinant; tags: N-terminal GST; dsDNA, one strand shown
# T4 sequence: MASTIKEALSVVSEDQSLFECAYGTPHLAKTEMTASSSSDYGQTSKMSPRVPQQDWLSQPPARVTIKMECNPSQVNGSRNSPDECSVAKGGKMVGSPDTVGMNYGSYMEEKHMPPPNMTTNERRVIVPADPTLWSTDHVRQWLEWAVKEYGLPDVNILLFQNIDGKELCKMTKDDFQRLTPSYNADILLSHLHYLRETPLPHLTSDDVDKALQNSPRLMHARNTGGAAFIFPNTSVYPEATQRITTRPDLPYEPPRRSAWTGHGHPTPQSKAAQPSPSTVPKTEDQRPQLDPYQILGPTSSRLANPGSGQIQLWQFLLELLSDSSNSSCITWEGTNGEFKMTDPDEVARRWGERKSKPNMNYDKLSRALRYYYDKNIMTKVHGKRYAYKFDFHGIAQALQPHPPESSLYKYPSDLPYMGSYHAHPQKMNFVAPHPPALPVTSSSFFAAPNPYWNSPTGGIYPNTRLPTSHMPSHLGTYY
# Method in brief: as §1
# [5] = biological target: ELF1 (Homo sapiens, UniProt P32519 1-619); details: protein: recombinant; tags: N-terminal GST; dsDNA, one strand shown
# Chain of ELF1 (P32519 whole entry): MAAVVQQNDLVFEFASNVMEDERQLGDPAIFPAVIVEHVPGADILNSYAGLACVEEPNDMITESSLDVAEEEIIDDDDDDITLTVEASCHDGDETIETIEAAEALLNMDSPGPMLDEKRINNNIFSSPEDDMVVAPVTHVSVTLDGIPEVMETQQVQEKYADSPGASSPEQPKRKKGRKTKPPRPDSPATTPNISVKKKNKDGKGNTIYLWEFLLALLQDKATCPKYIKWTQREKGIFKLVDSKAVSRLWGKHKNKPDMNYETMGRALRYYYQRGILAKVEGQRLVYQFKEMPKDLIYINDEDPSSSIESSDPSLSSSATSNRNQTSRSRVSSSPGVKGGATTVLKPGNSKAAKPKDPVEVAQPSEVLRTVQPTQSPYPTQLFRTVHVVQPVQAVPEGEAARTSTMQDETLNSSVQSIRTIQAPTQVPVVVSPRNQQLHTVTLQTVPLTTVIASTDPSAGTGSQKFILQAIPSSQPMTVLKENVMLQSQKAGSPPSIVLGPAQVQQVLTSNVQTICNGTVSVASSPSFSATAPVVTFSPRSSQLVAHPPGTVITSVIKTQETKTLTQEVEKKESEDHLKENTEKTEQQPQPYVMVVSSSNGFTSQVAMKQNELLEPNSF
# Method in brief: as §1
# [6] = biological target: T5, EHF (Homo sapiens, UniProt Q9NZC4 1-300); details: protein: recombinant; tags: N-terminal GST; dsDNA, one strand shown
# T5 sequence: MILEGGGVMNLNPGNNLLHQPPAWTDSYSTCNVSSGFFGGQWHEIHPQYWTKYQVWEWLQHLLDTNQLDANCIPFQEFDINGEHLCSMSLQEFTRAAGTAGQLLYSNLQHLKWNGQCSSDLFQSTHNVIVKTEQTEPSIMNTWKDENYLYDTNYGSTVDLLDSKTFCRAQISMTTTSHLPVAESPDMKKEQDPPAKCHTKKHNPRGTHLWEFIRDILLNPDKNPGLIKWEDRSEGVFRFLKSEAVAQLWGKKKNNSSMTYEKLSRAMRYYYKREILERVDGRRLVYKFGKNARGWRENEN
# Method in brief: as §1
# [7] = biological target: SPI1 (Homo sapiens, UniProt P17947 1-270); details: protein: recombinant; tags: N-terminal GST; dsDNA, one strand shown
# Method in brief: as §1
# [8] = biological target: SPIB (Homo sapiens, UniProt Q01892 1-262); details: protein: recombinant; tags: N-terminal GST; dsDNA, one strand shown
# Chain of SPIB (Q01892 whole entry): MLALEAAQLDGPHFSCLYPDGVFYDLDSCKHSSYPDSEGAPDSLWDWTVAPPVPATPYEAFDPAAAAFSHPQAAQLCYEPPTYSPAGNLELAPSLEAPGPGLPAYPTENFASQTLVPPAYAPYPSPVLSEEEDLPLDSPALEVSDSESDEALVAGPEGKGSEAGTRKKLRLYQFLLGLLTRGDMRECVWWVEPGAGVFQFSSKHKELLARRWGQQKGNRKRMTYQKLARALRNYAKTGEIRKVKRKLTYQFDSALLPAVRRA
# Method in brief: as §1
# [9] = biological target: T6, ELK3 (Homo sapiens, UniProt P41970 1-407); details: protein: recombinant; tags: N-terminal GST; dsDNA, one strand shown
# T6 sequence: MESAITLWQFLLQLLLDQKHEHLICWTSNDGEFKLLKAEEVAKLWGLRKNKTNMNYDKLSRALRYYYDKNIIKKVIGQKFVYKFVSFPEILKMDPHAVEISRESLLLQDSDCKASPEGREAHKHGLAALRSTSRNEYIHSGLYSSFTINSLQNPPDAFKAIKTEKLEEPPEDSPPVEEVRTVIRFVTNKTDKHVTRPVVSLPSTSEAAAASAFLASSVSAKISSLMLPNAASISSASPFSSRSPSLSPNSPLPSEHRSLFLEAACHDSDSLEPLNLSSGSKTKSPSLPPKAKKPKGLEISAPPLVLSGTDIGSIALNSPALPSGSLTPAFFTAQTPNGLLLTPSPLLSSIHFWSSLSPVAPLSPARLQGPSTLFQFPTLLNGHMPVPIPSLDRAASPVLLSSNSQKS
# Method in brief: as §1
# [10] = biological target: T7, FEV (Homo sapiens, UniProt Q99581 1-238); details: protein: recombinant; tags: N-terminal GST; dsDNA, one strand shown
# T7 sequence: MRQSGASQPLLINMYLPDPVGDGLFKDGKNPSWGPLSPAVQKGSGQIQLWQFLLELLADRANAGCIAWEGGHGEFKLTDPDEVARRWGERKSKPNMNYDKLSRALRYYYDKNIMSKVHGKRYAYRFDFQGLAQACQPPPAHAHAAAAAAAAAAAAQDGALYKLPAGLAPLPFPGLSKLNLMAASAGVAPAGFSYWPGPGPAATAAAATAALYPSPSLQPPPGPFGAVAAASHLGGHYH
# Method in brief: as §1
# [11] = biological target: ETV5 (Homo sapiens, UniProt P41161 1-510); details: protein: recombinant; tags: N-terminal GST; dsDNA, one strand shown
# Chain of ETV5 (P41161 whole entry): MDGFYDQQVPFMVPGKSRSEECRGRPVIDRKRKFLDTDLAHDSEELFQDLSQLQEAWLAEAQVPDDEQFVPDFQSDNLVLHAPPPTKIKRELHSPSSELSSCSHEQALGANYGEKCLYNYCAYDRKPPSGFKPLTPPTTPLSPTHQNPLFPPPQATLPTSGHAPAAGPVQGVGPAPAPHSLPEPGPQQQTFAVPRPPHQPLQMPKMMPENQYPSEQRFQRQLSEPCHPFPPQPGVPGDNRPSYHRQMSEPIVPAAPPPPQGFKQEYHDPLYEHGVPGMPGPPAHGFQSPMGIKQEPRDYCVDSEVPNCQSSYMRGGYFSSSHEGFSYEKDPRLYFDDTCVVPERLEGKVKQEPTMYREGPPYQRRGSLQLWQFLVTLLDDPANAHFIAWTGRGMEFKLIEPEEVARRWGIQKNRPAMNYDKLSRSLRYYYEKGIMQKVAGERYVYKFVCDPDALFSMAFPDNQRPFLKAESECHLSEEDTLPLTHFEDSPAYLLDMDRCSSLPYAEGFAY
# Method in brief: as §1
# [12] = biological target: HSF1 (Homo sapiens, UniProt Q00613 1-529); details: protein: recombinant; tags: N-terminal GST; chain copies: 3; dsDNA, one strand shown
# Chain of HSF1 (Q00613 whole entry): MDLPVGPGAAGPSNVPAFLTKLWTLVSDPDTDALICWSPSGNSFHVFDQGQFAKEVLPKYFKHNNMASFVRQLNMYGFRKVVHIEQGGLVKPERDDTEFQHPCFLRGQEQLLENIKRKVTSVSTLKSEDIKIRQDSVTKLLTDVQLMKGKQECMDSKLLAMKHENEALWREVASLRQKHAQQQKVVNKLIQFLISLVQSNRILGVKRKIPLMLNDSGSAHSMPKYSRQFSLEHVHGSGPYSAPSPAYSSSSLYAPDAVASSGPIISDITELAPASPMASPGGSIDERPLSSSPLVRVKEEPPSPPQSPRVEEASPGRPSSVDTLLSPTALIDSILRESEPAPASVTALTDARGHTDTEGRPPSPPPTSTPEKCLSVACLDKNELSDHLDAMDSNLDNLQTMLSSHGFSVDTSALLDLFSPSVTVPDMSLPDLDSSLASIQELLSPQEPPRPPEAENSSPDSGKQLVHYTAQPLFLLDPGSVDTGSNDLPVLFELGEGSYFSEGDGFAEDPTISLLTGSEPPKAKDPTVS
# Method in brief: as §1
# [13] = biological target: T8, SPIC (Homo sapiens, UniProt Q8N5J4 1-248); details: protein: recombinant; tags: N-terminal GST; dsDNA, one strand shown
# T8 sequence: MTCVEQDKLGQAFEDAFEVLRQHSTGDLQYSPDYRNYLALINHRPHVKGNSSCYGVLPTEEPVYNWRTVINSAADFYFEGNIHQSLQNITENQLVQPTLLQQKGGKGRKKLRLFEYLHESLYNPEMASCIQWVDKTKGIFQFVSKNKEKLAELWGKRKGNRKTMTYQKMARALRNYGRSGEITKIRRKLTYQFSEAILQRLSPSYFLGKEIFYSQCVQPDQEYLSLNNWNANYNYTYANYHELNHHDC
# Method in brief: as §1
# [14] = biological target: ELF4 (Homo sapiens, UniProt Q99607 1-663); details: protein: recombinant; tags: N-terminal GST; dsDNA, one strand shown
# Chain of ELF4 (Q99607 whole entry): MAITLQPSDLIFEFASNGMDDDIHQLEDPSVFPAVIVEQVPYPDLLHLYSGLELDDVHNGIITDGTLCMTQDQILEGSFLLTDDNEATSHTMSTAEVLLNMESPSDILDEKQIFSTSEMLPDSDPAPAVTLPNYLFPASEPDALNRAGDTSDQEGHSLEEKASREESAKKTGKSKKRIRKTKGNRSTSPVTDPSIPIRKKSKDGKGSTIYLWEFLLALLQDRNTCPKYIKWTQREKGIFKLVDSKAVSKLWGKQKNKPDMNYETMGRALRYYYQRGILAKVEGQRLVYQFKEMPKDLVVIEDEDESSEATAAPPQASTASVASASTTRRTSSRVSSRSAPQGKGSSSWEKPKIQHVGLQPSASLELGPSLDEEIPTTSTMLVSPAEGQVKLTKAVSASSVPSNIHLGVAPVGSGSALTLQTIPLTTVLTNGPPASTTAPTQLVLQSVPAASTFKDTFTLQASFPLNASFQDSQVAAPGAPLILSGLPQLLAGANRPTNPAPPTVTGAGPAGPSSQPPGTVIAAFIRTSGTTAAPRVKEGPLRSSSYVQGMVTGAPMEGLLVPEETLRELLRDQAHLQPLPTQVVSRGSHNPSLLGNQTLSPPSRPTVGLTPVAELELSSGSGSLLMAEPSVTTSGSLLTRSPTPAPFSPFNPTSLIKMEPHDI
# Method in brief: as §1
# [15] = biological target: T9, ELK4 (Homo sapiens, UniProt P28324-2 1-405); details: protein: recombinant; tags: N-terminal GST; dsDNA, one strand shown
# T9 sequence: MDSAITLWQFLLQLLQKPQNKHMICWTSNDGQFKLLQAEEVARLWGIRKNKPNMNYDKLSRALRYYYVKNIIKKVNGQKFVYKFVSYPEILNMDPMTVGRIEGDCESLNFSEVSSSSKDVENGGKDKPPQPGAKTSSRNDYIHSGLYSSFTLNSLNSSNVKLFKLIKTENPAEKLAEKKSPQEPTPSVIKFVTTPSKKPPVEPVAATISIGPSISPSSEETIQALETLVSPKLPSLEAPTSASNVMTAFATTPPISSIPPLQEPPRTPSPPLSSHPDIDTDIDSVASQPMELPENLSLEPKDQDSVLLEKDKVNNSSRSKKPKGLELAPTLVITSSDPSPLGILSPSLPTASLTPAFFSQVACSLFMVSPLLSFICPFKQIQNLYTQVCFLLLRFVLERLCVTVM
# Method in brief: as §1
# [16] = biological target: T10, ETV2 (Homo sapiens, UniProt O00321 1-342); details: protein: recombinant; tags: N-terminal GST; dsDNA, one strand shown
# T10 sequence: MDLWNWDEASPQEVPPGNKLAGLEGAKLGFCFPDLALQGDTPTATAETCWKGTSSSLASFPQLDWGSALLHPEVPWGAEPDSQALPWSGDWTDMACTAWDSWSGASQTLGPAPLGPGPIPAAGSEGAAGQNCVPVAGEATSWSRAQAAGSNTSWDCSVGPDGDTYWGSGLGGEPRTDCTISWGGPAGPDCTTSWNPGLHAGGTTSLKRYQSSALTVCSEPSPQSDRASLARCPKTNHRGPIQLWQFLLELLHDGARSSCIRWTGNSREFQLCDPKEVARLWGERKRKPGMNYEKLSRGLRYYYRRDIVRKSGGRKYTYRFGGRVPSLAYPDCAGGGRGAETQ
# Method in brief: as §1
# [17] = biological target: T11, ELF3 (Homo sapiens, UniProt P78545 1-371); details: protein: recombinant; tags: N-terminal GST; dsDNA, one strand shown
# T11 sequence: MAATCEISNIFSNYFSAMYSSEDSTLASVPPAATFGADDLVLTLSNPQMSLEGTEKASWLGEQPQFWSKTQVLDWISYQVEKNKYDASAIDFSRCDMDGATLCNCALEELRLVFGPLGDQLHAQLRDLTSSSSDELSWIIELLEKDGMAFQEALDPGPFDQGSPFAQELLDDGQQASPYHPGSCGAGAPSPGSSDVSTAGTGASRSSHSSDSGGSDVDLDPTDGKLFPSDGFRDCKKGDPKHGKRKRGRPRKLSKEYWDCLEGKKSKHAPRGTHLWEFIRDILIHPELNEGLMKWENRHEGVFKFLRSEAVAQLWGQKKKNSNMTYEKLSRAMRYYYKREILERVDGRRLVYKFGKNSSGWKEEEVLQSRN
# Method in brief: as §1
# [18] = biological target: CRX (Homo sapiens, UniProt O43186 1-299); details: protein: recombinant; tags: N-terminal GST; dsDNA, one strand shown
# Chain of CRX (O43186 whole entry): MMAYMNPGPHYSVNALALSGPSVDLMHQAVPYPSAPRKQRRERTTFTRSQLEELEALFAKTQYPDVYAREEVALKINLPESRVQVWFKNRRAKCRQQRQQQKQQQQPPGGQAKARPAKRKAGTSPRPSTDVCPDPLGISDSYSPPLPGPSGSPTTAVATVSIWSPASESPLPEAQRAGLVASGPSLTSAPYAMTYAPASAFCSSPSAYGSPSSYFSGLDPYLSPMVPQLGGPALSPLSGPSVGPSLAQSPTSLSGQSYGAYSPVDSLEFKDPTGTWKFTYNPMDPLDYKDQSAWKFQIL
# Method in brief: as §1
# [19] = biological target: ETV1 (Homo sapiens, UniProt P50549 1-477); details: protein: recombinant; tags: N-terminal GST; dsDNA, one strand shown
# Chain of ETV1 (P50549 whole entry): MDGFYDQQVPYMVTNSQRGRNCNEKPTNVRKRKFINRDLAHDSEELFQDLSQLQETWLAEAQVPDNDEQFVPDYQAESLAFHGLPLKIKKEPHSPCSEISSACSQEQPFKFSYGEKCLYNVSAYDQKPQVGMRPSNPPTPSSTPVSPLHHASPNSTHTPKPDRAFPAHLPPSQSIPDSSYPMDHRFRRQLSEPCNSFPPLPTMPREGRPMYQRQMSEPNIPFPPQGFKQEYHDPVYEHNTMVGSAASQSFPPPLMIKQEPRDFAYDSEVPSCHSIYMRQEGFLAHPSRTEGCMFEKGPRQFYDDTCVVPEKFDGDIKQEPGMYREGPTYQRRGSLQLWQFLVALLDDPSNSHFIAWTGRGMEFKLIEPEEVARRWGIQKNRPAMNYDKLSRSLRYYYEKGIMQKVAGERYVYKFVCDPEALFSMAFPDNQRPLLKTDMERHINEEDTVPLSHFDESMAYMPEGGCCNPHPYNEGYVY
# Method in brief: as §1
sequence,measurement,setting,value
TCCCCC,binding signal,[1],"1.59 fold enrichment (6-mer frequency, TF over GST control)"
same,binding signal,[2],"1.54 fold enrichment (6-mer frequency, TF over GST control)"
same,binding signal,[3],"1.44 fold enrichment (6-mer frequency, TF over GST control)"
same,binding signal,[4],"1.48 fold enrichment (6-mer frequency, TF over GST control)"
same,binding signal,[5],"1.58 fold enrichment (6-mer frequency, TF over GST control)"
same,binding signal,[6],"1.52 fold enrichment (6-mer frequency, TF over GST control)"
same,binding signal,[7],"1.46 fold enrichment (6-mer frequency, TF over GST control)"
same,binding signal,[8],"1.53 fold enrichment (6-mer frequency, TF over GST control)"
same,binding signal,[9],"1.27 fold enrichment (6-mer frequency, TF over GST control)"
same,binding signal,[10],"1.44 fold enrichment (6-mer frequency, TF over GST control)"
same,binding signal,[11],"1.48 fold enrichment (6-mer frequency, TF over GST control)"
same,binding signal,[12],"1.41 fold enrichment (6-mer frequency, TF over GST control)"
same,binding signal,[13],"1.44 fold enrichment (6-mer frequency, TF over GST control)"
same,binding signal,[14],"1.53 fold enrichment (6-mer frequency, TF over GST control)"
same,binding signal,[15],"1.57 fold enrichment (6-mer frequency, TF over GST control)"
same,binding signal,[16],"1.53 fold enrichment (6-mer frequency, TF over GST control)"
same,binding signal,[17],"1.42 fold enrichment (6-mer frequency, TF over GST control)"
same,binding signal,[18],"1.45 fold enrichment (6-mer frequency, TF over GST control)"
same,binding signal,[19],"1.46 fold enrichment (6-mer frequency, TF over GST control)"
